Laboratory results as given in the supplement of paper PMC6518042.
Unmarked numbers belong to inactive results.

Tested on: Pectobacterium parmentieri SCC3193
Test: DuctApe activity index (growth/respiration on compound as sole nutrient source, blank-subtracted) (activity index (0-3)); higher = stronger utilization of the compound, active = 3 or more
Conditions: nutrient role (plate category): carbon
Protocol: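 Biolog Phenotype Microarray plates PM1, PM2A (carbon), PM3 (nitrogen) and PM4 (phosphorus/sulfur) inoculated with P. parmentieri SCC3193 in M9-C minimal salts medium with Biolog dye A, and read in the OmniLog for 46 h. Each well was tested in triplicate and the experiment was run twice. DuctApe computed a blank-subtracted activity index (AV, 0-3) from the mean curves; growth is positive at AV >= 3 and negative at AV <= 2.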

Compound	DuctApe activity index
O=C(O)[C@H]1OC(O)[C@H](O)[C@@H](O)[C@@H]1O (stereo partly drawn) [D-Glucuronic acid]	0
OC[C@H]1O[C@@](CO)(O[C@H]2O[C@H](CO)[C@@H](O)[C@H](O)[C@H]2O)[C@@H](O[C@H]2O[C@H](CO)[C@@H](O)[C@H](O)[C@H]2O)[C@@H]1O [D-Melezitose]	0
OC[C@H]1O[C@@](CO)(O[C@H]2O[C@H](CO)[C@@H](O)[C@H](O)[C@H]2O)[C@@H](O)[C@@H]1O [Sucrose]	3 (active)
NCCCC[C@H](N)C(=O)O [L-Lysine]	0
N[C@@H](CO)C(=O)O [L-Serine]	3 (active)
OC[C@@]12OC[C@@H](O1)[C@@H](O)[C@@H](O)[C@@H]2O [Sedoheptulosan]	0
Nc1ncnc2c1ncn2[C@@H]1O[C@H](CO)[C@@H](O)[C@H]1O [Adenosine]	1
CC(O)C(C)O (stereo not given) [2,3-Butanediol]	0
NCC(=O)N[C@@H](CCC(=O)O)C(=O)O	0
N[C@@H](CC(=O)O)C(=O)O [L-Aspartic acid]	3 (active)
Cc1cn([C@H]2C[C@H](O)[C@@H](CO)O2)c(=O)[nH]c1=O [Thymidine]	1
O=P(O)(O)O[C@H]1O[C@H](CO)[C@@H](O)[C@H](O)[C@H]1O [D-Glucose-1-Phosphate]	0
NCCC[C@H](N)C(=O)O [L-Ornithine]	0
O=c1ccn([C@@H]2O[C@H](CO)[C@@H](O)[C@H]2O)c(=O)[nH]1 [Uridine]	1
N[C@@H](Cc1ccccc1)C(=O)O [L-Phenylalanine]	0
CC(C)[C@H](N)C(=O)O [L-Valine]	0

Compound	DuctApe activity index
CC(=O)N[C@@H]1[C@@H](O)[C@H](O)[C@@H](CO)O[C@@H]1O [N-Acetyl-D-Glucosamine]	3 (active)
CO[C@@H]1O[C@H](C(=O)O)[C@@H](O)[C@H](O)[C@H]1O [b-Methyl-D-Glucuronic acid]	0
O=C(O)[C@H]1O[C@@H](O)[C@H](O)[C@@H](O)[C@H]1O [Pectin]	3 (active)
CC(=O)N[C@@H]1C(O)O[C@H](CO)[C@@H](O)[C@@H]1O (stereo partly drawn) [N-Acetyl-D-Mannosamine]	0
N[C@H]1C(O)O[C@H](CO)[C@@H](O)[C@@H]1O (stereo partly drawn) [D-Glucosamine]	3 (active)
O=C(O)CCCCCCCCC(=O)O [Sebacic acid]	0
C[C@@H](O)[C@H](N)C(=O)O [L-Threonine]	0
OC[C@H]1OC(O)[C@H](O)[C@@H](O)[C@H]1O (stereo partly drawn) [D-Galactose]	3 (active)
O=C(O)CCC(=O)O [Succinic acid]	3 (active)
O=C(O)[C@@H]1CCCN1 [L-Proline]	0
CC(=O)N[C@@H](CCC(=O)O)C(=O)O [N-Acetyl-L-Glutamic acid]	0
OC[C@H](O)C(O)[C@@H](O)CO [L-Arabitol]	0
CCCCCCCCCC(=O)O [Capric acid]	0
OC[C@@H](O)[C@H](O)[C@H](O)[C@@H](O)CO [Dulcitol]	0
CC1OC(O)C(O)C(O)C1O [L-Fucose]	0

Same assay, conditions: nutrient role (plate category): nitrogen

Compound	DuctApe activity index
NCCCC[C@H](N)C(=O)O [L-Lysine]	0
N[C@@H](CO)C(=O)O [L-Serine]	1
Nc1ncnc2c1ncn2[C@@H]1O[C@H](CO)[C@@H](O)[C@H]1O [Adenosine]	2
NCC(=O)N[C@@H](CCC(=O)O)C(=O)O	1
N[C@@H](CC(=O)O)C(=O)O [L-Aspartic acid]	0
Nc1nc2c(ncn2[C@@H]2O[C@H](CO)[C@@H](O)[C@H]2O)c(=O)[nH]1 [Guanosine]	0
Cc1cn([C@H]2C[C@H](O)[C@@H](CO)O2)c(=O)[nH]c1=O [Thymidine]	0
NCCC[C@H](N)C(=O)O [L-Ornithine]	0
O=c1ccn([C@@H]2O[C@H](CO)[C@@H](O)[C@H]2O)c(=O)[nH]1 [Uridine]	0
N[C@@H](Cc1ccccc1)C(=O)O [L-Phenylalanine]	0
Oc1nc(O)c2nc(O)[nH]c2n1 [Uric acid]	0
CC(C)[C@H](N)C(=O)O [L-Valine]	0
CC(=O)N[C@@H]1[C@@H](O)[C@H](O)[C@@H](CO)O[C@@H]1O [N-Acetyl-D-Glucosamine]	3 (active)
CC(=O)N[C@@H]1C(O)O[C@H](CO)[C@@H](O)[C@@H]1O (stereo partly drawn) [N-Acetyl-D-Mannosamine]	0
N[C@H]1C(O)O[C@H](CO)[C@@H](O)[C@@H]1O (stereo partly drawn) [D-Glucosamine]	3 (active)
C[C@@H](O)[C@H](N)C(=O)O [L-Threonine]	0
O=C(O)[C@@H]1CCCN1 [L-Proline]	0
CC(=O)N[C@@H](CCC(=O)O)C(=O)O [N-Acetyl-L-Glutamic acid]	0
CSCC[C@H](NC(=O)CN)C(=O)O	0
